The entries come from a sample that favours hits as a whole.
Pf Dd2 inh: Plasmodium falciparum Dd2 growth inhibition; Potency, µM (series often up to 28.9 µM), for inactives: top-dose activity, negative = inhibition, hits mostly inhibitors; P. falciparum Dd2 growth, SYBR Green, 72 h; AID 1347417; hit rate 4.3% among 120,000; active = well fitted inhibition curve with a large enough effect;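 note: plate controls were DMSO vehicle for no effect and reference drug for full effect; nearly all actives have a fitted effect of over 65% in size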
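Readout: SYBR Green fluorescence, 485 nm excitation, 535 nm emission, after ~16 h lysis at 37C. Before that, Dd2-infected red cells (2.5% hematocrit) grew 72 h with compound, 29 uM top final concentration.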
The depositor's hits bear a star; i = inactive; [ ] = dose if it differs, or a comment. Potency is the fitted concentration of half-maximal effect.

SMILES	Pf Dd2 inh
COc1ccc(OCC(=O)Nc2cc(-c3cccc(Cl)c3)nn2-c2ccccc2)cc1	i
COCCNC(=O)CCSc1nc(-c2ccc(OC)cc2)cc(C(F)(F)F)n1	i
O=C(NCc1ccc(F)cc1)c1cc(C2CC2)nc2onc(C3CCCN3)c12 (stereo not drawn)	-12%
CC(NC(=O)c1ccccc1F)C(=O)N1CCN(c2ccccn2)CC1 (stereo not drawn)	-10%
COc1cccc(-c2nc(SCC(=O)Nc3ccc4c(c3)OCCO4)c(-c3ccccc3)[nH]2)c1	-28%
COc1ccc(C(=O)N2CCc3nn(Cc4ccccc4)c(=O)n3CC2)cn1	40%
CCOc1cccc2sc(NC(=O)c3ccc(S(=O)(=O)N4CCCCC4C)cc3)nc12 (stereo not drawn)	-7%
CN(C)C(=O)c1ccc2c(c1)n(Cc1ccc(F)cc1)c(=O)c1ccnn12	10µM*
COc1ccccc1-c1cc2nc(C)c(CCC(=O)Nc3cc(C)ccc3C)c(C)n2n1	-15%
CCn1c(COc2ccc(Cl)cc2Cl)nc2ccccc21	-19%
COc1ccc(-c2nc(C)nc3c2CCN(C(=O)c2ccc(C)cc2)CC3)cc1	-19%
CCN1CCCC2(Cc3ccccc3CN(C(=O)C(C)C)C2)C1 (stereo not drawn)	11µM*
CNC(=O)c1cccc(-c2ccccc2COc2ccc(CCOC)cc2)n1	-28%
CC(C)OCCCNC(=O)c1ccc2c(c1)N(Cc1c(F)cccc1Cl)C(=O)c1ccccc1S2	-13%
CCc1noc(-c2cccn3c(CNC(=O)c4ccc(F)cc4)nnc23)n1	-20%
COc1ccc(-c2nccn3cc(C(=O)NCCN4CCCCC4)nc23)cc1	i
COc1ccc(-c2nc3ccccc3o2)cc1NC(=O)COc1ccc(C(C)(C)C)cc1	7.9µM*
COc1cc2c(cc1OC)C(COc1ccccc1OC)N(C(=O)c1ccc(S(=O)(=O)N3CCCC3)cc1)CC2 (stereo not drawn)	11µM*
COc1cccc(CN2CCCCCCNC(=O)[C@@H]3C[C@@H](C(=O)NCCc4cnc[nH]4)C[C@@H]32)c1OC	-15%
Cc1cn2nc(C(=O)NCc3cccc(Cl)c3)cc2c(=O)[nH]1	8%
Cc1cnc(C2CCOCC2)n1CC1CCN(C2CCCCCC2)CC1	i
CCN(CCOc1ccc(OC)cc1)C(=O)c1cc(S(N)(=O)=O)ccc1C	-1%
CCc1ccc(-n2nc3ccc(NC(=O)c4cc(Cl)c(OC)c(Cl)c4)cc3n2)cc1	7%
Cc1ccc(NC(=O)Cn2nc(-c3ccc(F)cc3)c3cnc4ccc(C)cc4c32)cc1	46%
Cc1ccc(C)c(C(=O)CSc2nc3cc(C(=O)NC4CCCC4)ccc3c(=O)n2CC2CCCO2)c1 (stereo not drawn)	10µM*
SMILES	Pf Dd2 inh
COC[C@@H]1CN(S(=O)(=O)c2cc(F)ccc2C)C[C@H]1C(N)=O	-11%
O=C(Nc1ccc(Cl)cc1)N1CCC2(CC1)CCN(Cc1cccs1)c1ccccc1O2	1.4µM*
CCN(CC)C(=O)Cn1cc(SCC(=O)Nc2cccc(C)c2)c2ccccc21	-4%
COCC(=O)N[C@H]1C[C@H]2C(=O)Nc3ccc(/C=C/c4ccccc4)cc3C(=O)N2C1	-11%[44.1 µM]
CN1CCN(C(=O)c2ccc3c(c2)N(Cc2c(F)cccc2Cl)C(=O)c2ccccc2S3)CC1	0.2µM*
Cc1sc2ncnc(N3CCC(NC[C@@H]4C[C@H](F)CN4)CC3)c2c1C	-25%
CCOC(=O)c1ccc(NC(=O)c2ccc3c(c2)N(CC)C2CCCCN2C3=O)cc1 (stereo not drawn)	-8%
CC1CCCN(C(=O)C2CCCN(c3cnc4nccnc4c3)C2)C1 (stereo not drawn)	i
CN(C)CCNC(=O)Cn1nc(N2CCN(c3ccccc3)CC2)ccc1=O	51%
COc1ccc(NC(=O)c2c(NC(=O)c3cccc(C)c3)sc3c2CCC3)cc1	-10%
COc1ccc(C(=O)N[C@@H]2CCC[C@@H]2C(=O)N2CCN(c3cc(C)ccc3C)CC2)cc1	5µM*
CC(NC(=O)C1CCN(C(=O)c2ncn3c2COC(c2ccccc2)C3)CC1)c1ccc(F)cc1 (stereo not drawn)	i
CCOC(=O)c1ccc(NC(=O)C(CC)Sc2nncn3c2cc2oc(C)cc23)cc1 (stereo not drawn)	10µM*
CC(C)(O)c1cc(CC2(NCc3ccc(OC(F)(F)F)cc3)COC2)no1	1%[44.1 µM]
Cc1noc2c(-c3ccc(N4CCOCC4)cc3)cc(-c3ccccc3)nc12	i
COc1ccc(N2CCN(Cc3nc(-c4ccc(C)cc4)no3)CC2)cc1	i
COc1ccc(CC(=O)N2CCC(c3n[nH]c(=O)n3Cc3ccc(OC)cc3)CC2)cc1	13µM*
O=C([C@@H]1C[C@H](F)CN1C(=O)Nc1ccc(F)cc1)N1CCOCC1	5%
CC#CCn1cc2c3c(cccc31)[C@H](CC(C)C)N[C@H](C(=O)N1CCOCC1)C2	i
O=C(c1ccccc1)c1ccc2nc(N3CCN(c4ccc(F)cc4)CC3)c3nncn3c2c1	11µM*
Cc1ccc(CN2CCC[C@H]2c2nc(-c3ccc(OC4CCCCC4)nc3)no2)cc1	-13%[44.1 µM]
COc1ccc(C(=O)NCC(c2cccs2)S(=O)(=O)c2ccc(C)cc2)cc1 (stereo not drawn)	-17%
Cc1cc(OC2CN(Cc3ccsc3)C2)ccc1F	i
CCNC(=O)Nc1ccc(OCC(=O)NCc2cc(F)cc(F)c2)nc1	i
CC1=C(C(=O)Nc2ccc(C)cc2C)C(c2cccn2C)n2ncnc2N1 (stereo not drawn)	10%
SMILES	Pf Dd2 inh
Cc1ccc(NC(=O)C2CC(=O)Nc3ncnn32)c(C)c1 (stereo not drawn)	-7%
C=CCN1CC(C(=O)N2CCn3nc(Cc4ccccc4)cc3C2)CC1=O (stereo not drawn)	0%
CC(C)(C)OC(=O)N1CCC(c2c(C(=O)Nc3ccc4c(c3)OCO4)cnn2-c2ccc(F)cc2F)CC1	13µM*
CCOCCCNCc1ccc(-c2ccccc2)o1	11µM*
COc1cccc(-c2nnnn2[C@H]2CO[C@H]3[C@@H]2OC[C@@H]3NC(=O)c2ccccc2C(=O)O)c1	-11%
Cc1cc(C)n2nc(-c3ccc(Cl)cc3)nc2n1	i
COC(=O)c1ccccc1NC(=O)C1CCCN(c2ncnc3onc(C)c23)C1 (stereo not drawn)	-2%
CN1C(C(=O)c2ccccc2)=C(NC(=O)c2ccc(F)cc2)c2ccccc2S1(=O)=O	-7%
CCn1cc(S(=O)(=O)c2cc(C)cc(C)c2)c(=O)c2cc(F)c(N3CCCCC3)cc21	-16%
N#Cc1cc2c(=O)n3ccccc3nc2n(-c2nnc(SCc3ccccc3)s2)c1=O	i
C[C@@H](NC(=O)NC(C)(C)C)c1onc(-c2ccccc2)c1C(=O)O	5%[44.1 µM]
CC1=C[C@@H](CNC(=O)CC2(CC(=O)O)CCCC2)[C@H](C(C)C)C[C@H]1Cc1nc2ccc(F)cc2[nH]1	i
COc1cc(F)ccc1-c1cc(-c2cn[nH]c2)c2cncn2c1	i
Cc1cccc(CNC(=O)c2ccc(NC(=O)N3CC(C)Sc4ccccc43)cc2)c1 (stereo not drawn)	-7%
COc1cc(N2C(=O)CSC23C(=O)N(Cc2ccc(C)cc2)c2ccccc23)cc(OC)c1OC (stereo not drawn)	-18%
O=C(COc1ccc(F)cc1)N1CCC(Cc2nncn2Cc2ccccc2)C1 (stereo not drawn)	i
CC(C)CCOc1ccc(Cn2c(=O)oc3ccccc32)cc1	30%
COC(=O)[C@@H]1Cc2c([nH]c3ccccc23)[C@H]2C[C@@H](NCCNC(C)=O)C[C@@H](c3ccc(C)cc3)N21	i

Screening data from PubChem.
